Read-out in test [1]: Nuclear factor erythroid 2-related factor 2 (Homo sapiens) (UniProt Q16236)
As to the kind of experiment: LTEA_HepaRG_NFE2L2: Life Technologies and Expression Analysis (LTEA) Assay for Nuclear factor erythroid 2-related factor 2 (NFE2L2) Transcription Factor using HepaRG (AID 2283527).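 For outcome: TaqMan qRT-PCR transcript level normalised to ACTB GAPDH and POLR2A housekeeping genes.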 Particulars: mRNA level, 48 h; actives raise or lower the signal. The method in brief:
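NFE2L2 transcript level was read by qRT-PCR (housekeeping ACTB/GAPDH/POLR2A normalisation) after 48 h chemical treatment of HepaRG in serum-free induction medium. Duplicate 8-point half-log curves, top 100 uM, 0.5% DMSO vehicle; up- or down-regulation fitted against vehicle.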

Read-out in test [2]: Signal transducer and activator of transcription 3 (Homo sapiens) (UniProt P40763)
As to the kind of experiment: LTEA_HepaRG_STAT3: Life Technologies and Expression Analysis (LTEA) Assay for Signal transducer and activator of transcription (STAT3) using HepaRG (AID 2283529). The settings on record: mRNA level, 48 h; actives raise or lower the signal. The procedure, abridged:
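STAT3 transcript quantified by qRT-PCR against three housekeeping genes (ACTB, GAPDH, POLR2A), fitted both directions relative to DMSO. HepaRG cultures exposed 48 h to eight half-log concentrations, top 100 uM, 0.5% DMSO, serum-free induction medium.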

Read-out in test [3]: solute carrier (SLCO1B1), SLCO1B1 (gene 10599)
As to the kind of experiment: LTEA_HepaRG_SLCO1B1: Life Technologies and Expression Analysis (LTEA) Assay for solute carrier (SLCO1B1) using HepaRG (AID 2283530). The settings on record: mRNA level, 48 h; actives raise or lower the signal. The method in brief:
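Differentiated human HepaRG cells were exposed for 48 h in serum-free induction medium to eight half-log concentrations, top 100 uM, in 0.5% DMSO. SLCO1B1 mRNA was measured by qRT-PCR, normalized to ACTB, GAPDH and POLR2A, and fitted bidirectionally against DMSO.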

Read-out in test [4]: Transforming Growth Factor (TGFA), TGFA (gene 7039)
As to the kind of experiment: LTEA_HepaRG_TGFA: Life Technologies and Expression Analysis (LTEA) Assay for Transforming Growth Factor (TGFA) using HepaRG (AID 2283532). The settings on record: mRNA level, 48 h; actives raise or lower the signal. The method in brief:
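TGFA transcript quantified by qRT-PCR (Fluidigm arrays) against three housekeeping genes, after 48 hours chemical treatment of HepaRG cells. Top concentration 100 uM with half-log dilutions, 8 points, duplicates, 0.5% DMSO.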

Read-out in test [5]: Transforming Growth Factor (TGFB1), TGFB1 (gene 7040)
As to the kind of experiment: LTEA_HepaRG_TGFB1: Life Technologies and Expression Analysis (LTEA) Assay for Transforming Growth Factor (TGFB1) Transporter using HepaRG (AID 2283533). The settings on record: mRNA level, 48 h; actives raise or lower the signal. The method in brief:
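Differentiated HepaRG cells exposed 48 hr in serum-free induction medium to eight half-log concentrations up to 100 uM (0.5% DMSO), duplicate; TGFB1 mRNA by TaqMan qRT-PCR normalised to ACTB, GAPDH, POLR2A; bidirectional fit against DMSO.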

Read-out in a further test: TIMP1, TIMP1 (gene 7076)
As to the kind of experiment: LTEA_HepaRG_TIMP1: Life Technologies and Expression Analysis (LTEA) Assay for TIMP1 using HepaRG (AID 2283534). The settings on record: mRNA level, 48 h; actives raise or lower the signal. The procedure, abridged: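 Differentiated HepaRG cells exposed 48 h in serum-free induction medium, duplicates, eight half-log concentrations from 100 uM in 0.5% DMSO. TIMP1 mRNA by qRT-PCR normalized to ACTB, GAPDH, POLR2A; bidirectional fitting against DMSO.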

Read-out in test [6]: Tumor necrosis factor receptor 1 (TNFRSF1A), TNFRSF1A (gene 7132)
As to the kind of experiment: LTEA_HepaRG_TNFRSF1A: Life Technologies and Expression Analysis (LTEA) Assay for Tumor necrosis factor receptor 1 (TNFRSF1A) using HepaRG (AID 2283535). Particulars: mRNA level, 48 h; actives raise or lower the signal. The method in brief: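 Differentiated HepaRG cells in serum-free induction medium, exposed 48 h in duplicate to 8 half-log concentrations up to 100 uM in 0.5% DMSO. TNFRSF1A mRNA by Fluidigm TaqMan qRT-PCR, normalized to ACTB, GAPDH, POLR2A; bidirectional fit.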

Read-out in test [7]: Thyroid Hormone Responsive (THRSP), THRSP (gene 7069)
As to the kind of experiment: LTEA_HepaRG_THRSP: Life Technologies and Expression Analysis (LTEA) Assay for Thyroid Hormone Responsive (THRSP) using HepaRG (AID 2283536). Particulars: mRNA level, 48 h; actives raise or lower the signal. The method in brief:
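THRSP transcript quantified by Fluidigm qRT-PCR against three housekeeping genes after 48 h chemical exposure of HepaRG cells in serum-free induction medium; eight-point half-log series, top 100 uM, 0.5% DMSO vehicle, duplicate wells.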

Read-out in test [8]: Cellular tumor antigen p53 (Homo sapiens) (UniProt P04637)
Briefly: LTEA_HepaRG_TP53: Life Technologies and Expression Analysis (LTEA) Assay for Tumor Protein P53 (TP53) using HepaRG (AID 2283537). Particulars: mRNA level, 48 h; actives raise or lower the signal. The procedure, abridged:
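Differentiated HepaRG cells in serum-free induction medium exposed 48 h in duplicate to 8 half-log concentrations, top 100 uM, 0.5% DMSO. TP53 mRNA by TaqMan qRT-PCR (Fluidigm), normalized to ACTB, GAPDH, POLR2A; fitted bidirectionally versus DMSO.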

Read-out in test [9]: UDP glucuronosyltransferase (UGT1A1), UGT1A1 (gene 54658)
As to the kind of experiment: LTEA_HepaRG_UGT1A1: Life Technologies and Expression Analysis (LTEA) Assay for UDP glucuronosyltransferase (UGT1A1) using HepaRG (AID 2283538). Particulars: mRNA level, 48 h; actives raise or lower the signal. The procedure, abridged:
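UGT1A1 transcript level, measured by qRT-PCR with three housekeeping genes for normalization, after 48 h treatment of human HepaRG cells (0.5% DMSO, duplicates, up to 100 uM, half-log steps, 8 points). Curves fit both directions against DMSO baseline.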

Read-out in test [10]: UDP glucuronosyltransferase (UGT1A6), UGT1A6 (gene 54578)
Briefly: LTEA_HepaRG_UGT1A6: Life Technologies and Expression Analysis (LTEA) Assay for UDP glucuronosyltransferase (UGT1A6) using HepaRG (AID 2283539). Particulars: mRNA level, 48 h; actives raise or lower the signal. The method in brief:
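Differentiated HepaRG cells, ~100,000/well, were exposed for 48 h in serum-free induction medium with 0.5% DMSO to 8-point half-log series topping at 100 uM, in duplicate. mRNA measured by Fluidigm TaqMan qRT-PCR, normalized to ACTB, GAPDH and POLR2A.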

Read-out in test [11]: X-box binding protein 1 (XBP1), XBP1 (gene 7494)
Briefly: LTEA_HepaRG_XBP1: Life Technologies and Expression Analysis (LTEA) Assay for X-box binding protein 1 (XBP1) using HepaRG (AID 2283540). Particulars: mRNA level, 48 h; actives raise or lower the signal. The procedure, abridged:
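Differentiated human HepaRG cells in serum-free induction medium exposed 48 h in duplicate to eight half-log concentrations up to 100 uM in 0.5% DMSO. XBP1 mRNA measured by Fluidigm TaqMan qRT-PCR, normalized to ACTB, GAPDH, POLR2A; bidirectional fitting against DMSO.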

The nature of test [12]: LTEA_HepaRG_LDH_cytotoxicity: Cytotoxicity Assessment in the Life Technologies and Expression Analysis (LTEA) Assay (AID 2283563; active = hit-call score of the fitted dose curve at least 0.9, where 1 is the maximum;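 for AC50: LDH activity released into spent culture medium as a marker of cell death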). The method in brief:
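Differentiated HepaRG cells in serum-free induction medium, exposed 48 h in duplicate to 8 half-log concentrations up to 100 uM in 0.5% DMSO. Cytotoxicity from LDH measured in spent medium, fit relative to DMSO.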

Test [13] deals with Cellular tumor antigen p53 (Homo sapiens) (UniProt P04637). Briefly: TOX21_p53_BLA_p2_ratio: Tox21 HCT-116 p53 Agonism Beta-lactamase Assay, Ratio, Phase 2 (AID 2283592; active = hit-call score of the fitted dose curve at least 0.9, where 1 is the maximum). The procedure, abridged: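 First, HCT116 reporter cells settle for 5 h at 37C. Next, DMSO compound solutions are pinned in (217-fold dilution) and left 16 h. Finally, CCF4-AM substrate is loaded 2 h at room temperature and the 460/530 nm ratio read.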

For test [14] the target is unchanged. As to the kind of experiment: TOX21_p53_BLA_p3_ratio: Tox21 HCT-116 p53 Agonism Beta-lactamase Assay, Ratio, Phase 3 (AID 2283596; active = hit-call score of the fitted dose curve at least 0.9, where 1 is the maximum). The method in brief:
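Cells were seeded at 4000/well, rested 5 h at 37C, then dosed with DMSO compound solutions (217-fold dilution) for 16 h. CCF4-AM substrate was loaded for 2 h at room temperature, and the 460/530 nm emission ratio was fitted for gain of signal versus DMSO.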

The nature of test [15]: ATG_XTT_Cytotoxicity: Cytotoxicity Assessment in the Attagene TRANS-FACTORIAL HepG2 Assay (AID 2283584; active = hit-call score of the fitted dose curve at least 0.9, where 1 is the maximum). The procedure, abridged:
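HepG2 cells transiently transfected with GAL4-UAS multiple reporter units, dosed 24 h; cytotoxicity read by XTT as loss of signal versus DMSO baseline.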

Read-out in test [16]: sulfotransferase 2A1 (SULT2A1), SULT2A1 (gene 6822)
Briefly: LTEA_HepaRG_SULT2A1: Life Technologies and Expression Analysis (LTEA) Assay for sulfotransferase 2A1 (SULT2A1) using HepaRG (AID 2283531). The settings on record: mRNA level, 48 h; actives raise or lower the signal. The method in brief:
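HepaRG human liver cells, 48 h exposure in serum-free induction medium to 8 half-log concentrations topping at 100 µM (0.5% DMSO), duplicate wells. SULT2A1 mRNA measured by TaqMan qRT-PCR, normalized to ACTB/GAPDH/POLR2A; bidirectional fit against DMSO.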

Test [17] can be described thus: TOX21_p53_BLA_p2_viability: Viability Assessment in the Tox21 HCT-116 p53 Agonism Beta-lactamase Assay, Phase 2 (AID 2283591; active = hit-call score of the fitted dose curve at least 0.9, where 1 is the maximum;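 note: compound exposure lasted 16 h at 37 °C; actives lower the ATP signal meaning cytotoxicity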). The method in brief:
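Cytotoxicity readout: CellTiter-Glo ATP luminescence, 30 min at room temperature, after the beta-lactamase read. Cells were HCT116 exposed 16 h at 37C to compounds pin-transferred at 217-fold dilution from DMSO stocks.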

A short description of test [18]: TOX21_p53_BLA_p3_viability: Viability Assessment in the Tox21 HCT-116 p53 Agonism Beta-lactamase Assay, Phase 3 (AID 2283593; active = hit-call score of the fitted dose curve at least 0.9, where 1 is the maximum;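 note: cells exposed to compound for 16 h before reading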). The method in brief: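 Cellular ATP was quantified by CellTiter-Glo luminescence, read after 30 min at room temperature. Beforehand, HCT116 cells (4000/well) received compound 5 h post-seeding, 217-fold diluted from DMSO, then incubated 16 h at 37C.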

Several values for one entry are separate records, joined by “and”; a condition that tells them apart may be missing. Equal entries are not always repeated. Results filed as inconclusive are left out. More than one record can exist for a structure, and the calls need not agree. Activity calls are given as the source filed them. Rule for the calls, unless noted: active = hit-call score of the fitted dose curve at least 0.9, where 1 is the maximum; inactive = score below 0.9.

Nuclear factor erythroid 2-related factor 2 (Homo sapiens), sequence (Q16236 whole entry, looked up): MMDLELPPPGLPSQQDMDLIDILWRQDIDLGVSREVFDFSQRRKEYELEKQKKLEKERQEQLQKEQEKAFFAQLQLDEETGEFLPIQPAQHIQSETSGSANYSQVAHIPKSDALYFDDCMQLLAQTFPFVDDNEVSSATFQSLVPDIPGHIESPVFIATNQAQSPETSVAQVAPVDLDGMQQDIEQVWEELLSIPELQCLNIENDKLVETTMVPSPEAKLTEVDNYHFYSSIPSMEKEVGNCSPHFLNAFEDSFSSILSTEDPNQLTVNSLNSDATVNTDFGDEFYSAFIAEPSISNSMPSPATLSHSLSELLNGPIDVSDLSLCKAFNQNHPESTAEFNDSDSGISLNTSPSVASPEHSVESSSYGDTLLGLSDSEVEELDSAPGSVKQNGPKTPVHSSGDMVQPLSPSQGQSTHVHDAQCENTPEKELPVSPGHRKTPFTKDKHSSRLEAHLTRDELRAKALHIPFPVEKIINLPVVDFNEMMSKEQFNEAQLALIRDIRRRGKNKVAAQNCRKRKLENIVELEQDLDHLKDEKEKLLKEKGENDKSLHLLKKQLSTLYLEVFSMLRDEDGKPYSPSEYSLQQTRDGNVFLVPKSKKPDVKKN
Signal transducer and activator of transcription 3 (Homo sapiens), sequence (P40763 whole entry, looked up): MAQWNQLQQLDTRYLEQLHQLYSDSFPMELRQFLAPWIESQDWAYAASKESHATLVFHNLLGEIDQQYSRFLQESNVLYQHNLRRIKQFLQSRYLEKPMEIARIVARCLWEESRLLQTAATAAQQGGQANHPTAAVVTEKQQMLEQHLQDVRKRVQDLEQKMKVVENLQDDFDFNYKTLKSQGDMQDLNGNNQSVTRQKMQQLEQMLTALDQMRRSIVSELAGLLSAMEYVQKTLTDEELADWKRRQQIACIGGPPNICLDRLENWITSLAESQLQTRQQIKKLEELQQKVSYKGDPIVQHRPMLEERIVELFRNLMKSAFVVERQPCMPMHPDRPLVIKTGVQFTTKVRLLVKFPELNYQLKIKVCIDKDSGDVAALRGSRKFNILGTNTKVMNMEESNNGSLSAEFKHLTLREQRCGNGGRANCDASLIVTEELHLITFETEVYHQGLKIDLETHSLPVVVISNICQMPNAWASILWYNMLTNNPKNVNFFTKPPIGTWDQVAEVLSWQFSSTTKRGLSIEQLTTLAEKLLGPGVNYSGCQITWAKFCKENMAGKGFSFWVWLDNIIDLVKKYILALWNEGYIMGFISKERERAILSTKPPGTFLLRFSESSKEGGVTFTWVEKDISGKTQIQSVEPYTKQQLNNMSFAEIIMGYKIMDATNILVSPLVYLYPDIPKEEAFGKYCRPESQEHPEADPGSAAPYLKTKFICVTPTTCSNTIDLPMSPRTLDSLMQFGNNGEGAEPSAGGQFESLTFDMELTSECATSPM
Cellular tumor antigen p53 (Homo sapiens), sequence (P04637 whole entry, looked up): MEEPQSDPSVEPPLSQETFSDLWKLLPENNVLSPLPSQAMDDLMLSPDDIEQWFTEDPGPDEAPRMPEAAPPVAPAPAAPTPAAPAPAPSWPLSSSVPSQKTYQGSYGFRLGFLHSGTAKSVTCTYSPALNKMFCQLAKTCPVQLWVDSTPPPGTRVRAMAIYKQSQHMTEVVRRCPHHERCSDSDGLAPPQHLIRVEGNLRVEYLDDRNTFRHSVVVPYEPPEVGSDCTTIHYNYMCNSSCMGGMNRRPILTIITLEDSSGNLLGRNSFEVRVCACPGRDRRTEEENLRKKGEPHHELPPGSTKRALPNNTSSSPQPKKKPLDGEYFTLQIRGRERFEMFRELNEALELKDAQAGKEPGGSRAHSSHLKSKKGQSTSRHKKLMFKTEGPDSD

Regarding `CN(C)CCCN(C)CCCN(C)C`, the outcome in [1] was “inactive”; in test [2], “inactive”; in test [3], “inactive”; in [4], “inactive”; in [5] it was “inactive”; with TIMP1, TIMP1 (gene 7076), “inactive”. Besides, the result in [6], in test [7], in [8], in [9], in test [10] and in test [11] was inactive. Further, the molecule was classed as inactive in test [12], in [13] and in [14].
As usually defined, the AC50 is the midpoint of the concentration-response curve, whichever way the signal moves. Regarding `O=C1NC(=O)C(c2ccccc2)(c2ccccc2)N1`, the outcome was “inactive” in [1]; “inactive” in test [2]; “inactive” in [3]; “inactive” in test [4]; “inactive” in test [5]; “inactive” in the test with TIMP1, TIMP1 (gene 7076). The molecule was classed as inactive in test [6], in test [7], in test [10], in [11], in test [12] and in test [15]. Besides, the AC50 in [9] is 19.3 µM (active).
In the case of `O=C(N[C@@H](c1ccccc1)[C@@H]1CCCCN1)c1cccc(C(F)(F)F)c1Cl`, the AC50 in test [1] was 83.8 µM (active); in test [2] it was 80.3 µM (active); in [3], 37.1 µM (active); in test [5], 82.3 µM (active); in [6], 82.2 µM (active); in test [9], 57.7 µM (active). For the same molecule, the half-maximal activity concentration (AC50) was 69.1 µM (active) in test [10] and 43 µM (active) in test [12]. In addition, the outcome in test [4] was “inactive”; in the test with TIMP1, TIMP1 (gene 7076) it was “inactive”; in [7] it was “inactive”; in test [11], “inactive”.
As to `Oc1ccc(O)cc1`, the molecule was classed as inactive in test [1], in test [2], in test [3], in test [16], in test [4] and in test [5]. Besides, the outcome was “inactive” with TIMP1, TIMP1 (gene 7076); “inactive” in test [6]; “inactive” in [8]; “inactive” in test [9]; “inactive” in [10]; “inactive” in [11]. For the same molecule, the molecule was called inactive in [12], in [17], in test [13] and in test [14]. Further, the AC50 is 72.8 µM (active) and 70 µM (active) in [17]; 20.2 µM (active) in test [13]; 42.5 µM (active) and 61.1 µM (active) and 38.2 µM (active) in test [18]; 21.4 µM (active) in test [14].
As to `NC1CCCCC1`, the outcome in test [1], in test [2], in test [3], in test [16], in test [4] and in [5] was inactive. Besides, the outcome with TIMP1, TIMP1 (gene 7076) is “inactive”; in [6] it was “inactive”; in [9] it was “inactive”; in test [10], “inactive”; in test [11], “inactive”; in test [12], “inactive”.
With `O=C(O)CN(CC(=O)O)CC(=O)O`, the outcome was “inactive” in test [1]; “inactive” in [2]; “inactive” in test [3]; “inactive” in [4]; “inactive” in test [5]; “inactive” with TIMP1, TIMP1 (gene 7076). Further, the molecule was classed as inactive in [6], in [7], in test [8], in test [9], in test [10] and in test [11]. Besides, the molecule was called inactive in test [12], in test [17], in test [13], in test [18] and in [14].

Source of the values: PubChem BioAssay (EPA / NIEHS).
